Laboratory results as given in PMC11062922 (Nature Chemical Biology, 2023).

These compounds were tested on ACVR1B. Settings: read-out: apparent Kd; compound concentrations:100 nM and 1000 nM (sheet 'Samples'); n = 1.
Set-up: species or system human, MV4-11 + K-562 + COLO205 + SK-N-BE2 + OVCAR-8

First: c1ccc(-c2n[nH]cc2-c2ccnc(-c3ccc(OCCN4CCOCC4)cc3)c2)nc1 [GW695874X]
Second: Cl.c1ccc(-c2n[nH]cc2-c2ccnc(-c3ccc(CN4CCOCC4)cc3)c2)nc1 [GW776245A]
The potency estimated from few doses of the first is 6.5-fold lower: 51.4 nM for the first, 335 nM for the second.

Compared with `O=C(c1ccc(-c2cc(-c3c[nH]nc3-c3ccccn3)ccn2)cc1)N1CCCC1` [GW792479X], `O=C(c1ccc(-c2cc(-c3c[nH]nc3-c3ccccn3)ccn2)cc1)N1CCOCC1` [GW812171X] is 2.3-fold lower in potency estimated from few doses: 270 nM for the first, 119 nM for the second.

Going from `Nc1nc(-c2cccc(Cl)c2)c(-c2ccc3ncccc3n2)s1` [GW780159X] to `Clc1cccc(-c2nc(Nc3ccncc3)c3ccccc3n2)c1` [GW873004X], the potency estimated from few doses rises from 1.63 nM to 843 nM (520-fold).

Compared with `CNc1ncc2cc(Oc3ccc(F)cc3F)c(=O)n(C)c2n1` [RO5083957-000], `COc1ccc2cc(-c3c(-c4ccncc4)nc(-c4ccc(S(C)=O)cc4C)n3C)ccc2c1` (stereo not shown) [SB-630812] is 3-fold lower in potency estimated from few doses: 853 nM for the first, 288 nM for the second.

Going from `COc1ccc2nc(-c3cccc(C)n3)nc(Nc3ccncc3)c2c1` [GSK204919_KCGS] to `Cc1cccc(-c2nc(C)cc(Nc3ccncc3)n2)n1` [GSK257997A], the potency estimated from few doses rises from 61.3 nM to 431 nM (7-fold).

`Cc1cccc(-c2cc(Nc3ccncc3)c3ccccc3n2)n1` [GSK223675A] and `Cc1csc(-c2nc(Nc3ccncc3)c3ccccc3n2)n1` [GW869640X] are within 1.5-fold of each other in potency estimated from few doses: 21.7 nM for the first, 17.6 nM for the second.

Going from `c1ccc(-c2n[nH]cc2-c2ccnc(-c3ccc(OCCn4ccnc4)cc3)c2)nc1` [GW711782X] to `COc1ccc(-c2cc(-c3c[nH]nc3-c3ccccn3)ccn2)cc1` [GW679410X], the potency estimated from few doses rises from 245 nM to 686 nM (2.8-fold).

What follows are compounds tested on ACVR1. Settings: read-out: apparent Kd; compound concentrations:100 nM and 1000 nM (sheet 'Samples'); n = 1.
Set-up: species or system human, MV4-11 + K-562 + COLO205 + SK-N-BE2 + OVCAR-8

`O=C(Nc1n[nH]c2nc(-c3ccc(O)cc3)ccc12)C1CC1` [SB-710363] and `CCN1CCN(CCCC(=O)Nc2n[nH]c3nc(-c4ccc(O)cc4)c(Br)cc23)CC1` [SB-731579] are within 1.5-fold of each other in potency estimated from few doses: 1210 nM for the first, 914 nM for the second.

Compared with `Cc1cc(O)cc(C)c1/C=C/c1cncc(C(N)=O)c1` [GW435821X_KCGS], `CN1C(=O)[C@@H](NC(=O)c2cc(Cc3ccccc3)on2)COc2ccccc21` [GSK481] is 12-fold higher in potency estimated from few doses: 107 nM for the first, 1270 nM for the second.

The compounds below were run on NQO2. Settings: read-out: apparent Kd; compound concentrations:100 nM and 1000 nM (sheet 'Samples'); n = 1.
Set-up: species or system human, MV4-11 + K-562 + COLO205 + SK-N-BE2 + OVCAR-8

`c1ccc(-c2n[nH]cc2-c2ccnc(-c3ccc(OCCN4CCOCC4)cc3)c2)nc1` [GW695874X] and `Cl.c1ccc(-c2n[nH]cc2-c2ccnc(-c3ccc(CN4CCOCC4)cc3)c2)nc1` [GW776245A] are within 1.5-fold of each other in potency estimated from few doses: 256 nM for the first, 243 nM for the second.

Compared with `O=C(c1ccc(-c2cc(-c3c[nH]nc3-c3ccccn3)ccn2)cc1)N1CCCC1` [GW792479X], `COc1ccc(-c2cc(-c3c[nH]nc3-c3ccccn3)ccn2)cc1` [GW679410X] is 8.3-fold lower in potency estimated from few doses: 1390 nM for the first, 168 nM for the second.

With `c1ccc(-c2n[nH]cc2-c2ccnc(-c3ccc(OCCn4ccnc4)cc3)c2)nc1` [GW711782X] the potency estimated from few doses was 71.1 nM.

What follows are compounds tested on PRKD2. Settings: read-out: apparent Kd; compound concentrations:100 nM and 1000 nM (sheet 'Samples'); n = 1.
Set-up: species or system human, MV4-11 + K-562 + COLO205 + SK-N-BE2 + OVCAR-8

First: c1ccc(-c2n[nH]cc2-c2ccnc(-c3ccc(OCCN4CCOCC4)cc3)c2)nc1 [GW695874X]
Second: c1ccc(-c2n[nH]cc2-c2ccnc(-c3ccc(OCCn4ccnc4)cc3)c2)nc1 [GW711782X]
The potency estimated from few doses of the first is 3.3-fold lower: 648 nM for the first, 2160 nM for the second.

Going from `Nc1nc(-c2cccc(Cl)c2)c(-c2ccc3ncccc3n2)s1` [GW780159X] to `Cc1cccc(-c2cc(Nc3ccncc3)c3ccccc3n2)n1` [GSK223675A], the potency estimated from few doses falls from 815 nM to 293 nM (2.8-fold).

First: COc1ccc2nc(-c3cccc(C)n3)nc(Nc3ccncc3)c2c1 [GSK204919_KCGS]
Second: Cc1cccc(-c2nc(C)cc(Nc3ccncc3)n2)n1 [GSK257997A]
The potency estimated from few doses of the first is 32-fold lower: 12.6 nM for the first, 408 nM for the second.

With `Cc1csc(-c2nc(Nc3ccncc3)c3ccccc3n2)n1` [GW869640X] the potency estimated from few doses was 191 nM.

Each compound was assayed on PRKD3. Settings: read-out: apparent Kd; compound concentrations:100 nM and 1000 nM (sheet 'Samples'); n = 1.
Set-up: species or system human, MV4-11 + K-562 + COLO205 + SK-N-BE2 + OVCAR-8

First: c1ccc(-c2n[nH]cc2-c2ccnc(-c3ccc(OCCN4CCOCC4)cc3)c2)nc1 [GW695874X]
Second: Cc1cccc(-c2cc(Nc3ccncc3)c3ccccc3n2)n1 [GSK223675A]
The potency estimated from few doses of the first is 2.5-fold higher: 1460 nM for the first, 590 nM for the second.

Compared with `COc1ccc2nc(-c3cccc(C)n3)nc(Nc3ccncc3)c2c1` [GSK204919_KCGS], `Cc1cccc(-c2nc(C)cc(Nc3ccncc3)n2)n1` [GSK257997A] is 190-fold higher in potency estimated from few doses: 8.21 nM for the first, 1590 nM for the second.

Compound `Cc1csc(-c2nc(Nc3ccncc3)c3ccccc3n2)n1` [GW869640X] has a potency estimated from few doses of 504 nM.

These compounds were tested on RIPK2. Settings: read-out: apparent Kd; compound concentrations:100 nM and 1000 nM (sheet 'Samples'); n = 1.
Set-up: species or system human, MV4-11 + K-562 + COLO205 + SK-N-BE2 + OVCAR-8

`c1ccc(-c2n[nH]cc2-c2ccnc(-c3ccc(OCCN4CCOCC4)cc3)c2)nc1` [GW695874X] and `Cl.c1ccc(-c2n[nH]cc2-c2ccnc(-c3ccc(CN4CCOCC4)cc3)c2)nc1` [GW776245A] are within 1.5-fold of each other in potency estimated from few doses: 774 nM for the first, 1080 nM for the second.

Compared with `Cc1cc(O)cc(C)c1/C=C/c1cncc(C(N)=O)c1` [GW435821X_KCGS], `c1ccc(-c2n[nH]cc2-c2ccnc(-c3ccc(OCCn4ccnc4)cc3)c2)nc1` [GW711782X] is 8.3-fold higher in potency estimated from few doses: 96.7 nM for the first, 801 nM for the second.

The compounds below were run on TGFBR1. Settings: read-out: apparent Kd; compound concentrations:100 nM and 1000 nM (sheet 'Samples'); n = 1.
Set-up: species or system human, MV4-11 + K-562 + COLO205 + SK-N-BE2 + OVCAR-8

Compared with `c1ccc(-c2n[nH]cc2-c2ccnc(-c3ccc(OCCN4CCOCC4)cc3)c2)nc1` [GW695874X], `Cl.c1ccc(-c2n[nH]cc2-c2ccnc(-c3ccc(CN4CCOCC4)cc3)c2)nc1` [GW776245A] is 1.9-fold higher in potency estimated from few doses: 27.7 nM for the first, 51.8 nM for the second.

First: O=C(c1ccc(-c2cc(-c3c[nH]nc3-c3ccccn3)ccn2)cc1)N1CCCC1 [GW792479X]
Second: O=C(c1ccc(-c2cc(-c3c[nH]nc3-c3ccccn3)ccn2)cc1)N1CCOCC1 [GW812171X]
The potency estimated from few doses of the first is 1.7-fold higher: 118 nM for the first, 67.6 nM for the second.

First: Cc1cccc(-c2nc(C)cc(Nc3ccncc3)n2)n1 [GSK257997A]
Second: COc1ccc(-c2cc(-c3c[nH]nc3-c3ccccn3)ccn2)cc1 [GW679410X]
The potency estimated from few doses of the first is 2.2-fold lower: 75.9 nM for the first, 170 nM for the second.

`c1ccc(-c2n[nH]cc2-c2ccnc(-c3ccc(OCCn4ccnc4)cc3)c2)nc1` [GW711782X] gave a potency estimated from few doses of 82 nM.
